Entries with a potency or affinity are not part of this list.

One experiment deals with Staphylococcus aureus. As to conditions: Concentration 32 ug.mL-1;; ASSAY_TEST Inhibition of Bacterial Growth; detection method Absorption (OD600); MEDIA CAMHB; plate type 384well; NBS; CORNING #3640; time 18 hr.
The next experiment has as its system Escherichia coli. As to conditions: Concentration 32 ug.mL-1;; ASSAY_TEST Inhibition of Bacterial Growth; detection method Absorption (OD600); MEDIA CAMHB; plate type 384well; NBS; CORNING #3640; time 18 hr.

Turning to `CCc1nnc2ccc(S(=O)(=O)N(Cc3cccc(OC)c3)c3cccc(F)c3)cn12`, the Inhibition with Staphylococcus aureus was -0.28%; with Escherichia coli it was -5.95%.
Take `COc1ccc(Cl)cc1NC(=O)CSc1nnc2c(=O)n(-c3ccccc3)ccn12`: the Inhibition was 7.26% with Staphylococcus aureus and -0.85% in the experiment on Escherichia coli.
The corresponding values for `Cc1cc(C)c(NC(=O)CSc2nnc3ccc(C(=O)Nc4cccc(F)c4)cn23)c(C)c1` are 12.67% and 2.09%.
Take `COc1ccc(NC(=O)CSc2nnc3c(=O)n(-c4ccccc4)ccn23)cc1`: the figures for the Inhibition in the experiment with Staphylococcus aureus and in the experiment with Escherichia coli were -4.77% and -6.17%, respectively.

The values are drawn from ChEMBL document CHEMBL4513146, “CO-ADD screening of Karazin Kharkiv National University (Ukraine) compounds”.
